Measurements published in PubChem BioAssay AID833 (The Scripps Research Institute Molecular Screening Center, 2007).
About 80 (0.5%) of roughly 16,000 compounds were called active. Many of the other results were omitted from the sample, so actives are more common in it than they were. Unmarked numbers belong to inactive results. No stated cut-off is given here; in the data, active means activation above about 15%; inactive means the rest.

molecular target: Galanin receptor type 2 (Rattus norvegicus) (UniProt O08726); assay: activates the rat galanin receptor 2 (AID 833); details: cell-based GALR2 agonist screen; at 10 µM; stronger effect = higher value
Sequence (O08726 whole entry, looked up): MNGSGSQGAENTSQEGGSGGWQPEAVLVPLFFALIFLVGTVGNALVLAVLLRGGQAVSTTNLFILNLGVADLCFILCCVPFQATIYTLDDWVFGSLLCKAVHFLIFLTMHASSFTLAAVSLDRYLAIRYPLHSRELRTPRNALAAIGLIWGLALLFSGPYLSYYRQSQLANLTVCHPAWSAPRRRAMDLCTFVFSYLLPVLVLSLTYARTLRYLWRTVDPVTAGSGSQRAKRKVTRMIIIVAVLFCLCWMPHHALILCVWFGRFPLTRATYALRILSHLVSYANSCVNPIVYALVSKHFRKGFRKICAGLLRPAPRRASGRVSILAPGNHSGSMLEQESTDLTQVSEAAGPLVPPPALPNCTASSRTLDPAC

| Compound | activation |
| --- | --- |
| O=C(Oc1ccc(Cl)cc1)c1snnc1-c1ccccc1 | -5.24% |
| Cn1cccc1-c1n[nH]c(=S)n1-c1ccc(Cl)cc1Cl | -4.04% |
| COc1ccc(C(=O)NNC(=O)c2c(OC)cc(C(F)(F)F)cc2C(F)(F)F)cc1 | -1.51% |
| CN(NC(=O)c1ccc(Cl)s1)c1cnn(-c2cc(Cl)cc(Cl)c2)c(=O)c1Cl | -2.83% |
| Cc1nc(-c2cccnc2)nc(N2CCCN(Cc3ccc(F)cc3)CC2)c1Cl | -9.09% |
| N#Cc1nc(-c2ccccc2)c(-c2ccccc2)nc1C#N | 3.73% |
| CNC(=S)NNC(=O)CSc1cccs1 | -6.57% |
| Cn1cnnc1SC/C=C/c1ccccc1 | -6.61% |
| COc1ccc2c(c1)CCCC2=Nc1ccccc1C(F)(F)F | -6.48% |
| COc1ccc(/C=N/N2CCC(=O)Nc3ccccc32)c(OC)c1 | -4.04% |
| c1csc(-c2ccc(-c3ccon3)s2)c1 | -4.74% |
| Clc1ccc(C=NCc2cccnc2)c(Cl)c1 | -5.42% |
| COC(=O)C1=C(c2ccccc2)C(c2ccccc2)=C(C(=O)OC)C1=O | -1.25% |
| O=c1[nH]c2c(=O)[nH]c(=S)[nH]c2nc1/C=C(\O)c1ccccc1 | -5.76% |
| CSc1sc(C(=O)Nc2cccc(C(F)(F)F)c2)cc1S(=O)(=O)C(C)C | -6.93% |
| CC(C)(C)NC(=O)NCC(c1ccc[nH]1)C(F)(F)F (stereo unspecified) | -6.65% |
| CC(=O)c1ccc(C#Cc2ccccc2)cc1 | -6.33% |
| O=S(=O)(O)Oc1c[nH]c2ccccc12 | -7.29% |
| CCc1ccnc(NS(=O)(=O)c2ccc3c(c2)OCCO3)c1 | -1.48% |
| COC(=O)c1ccc(S(=O)(=O)NNC(=O)c2cn3cc(C(F)(F)F)cc(Cl)c3n2)n1C | -7.71% |
| O=C(CN1C(=O)/C(=C/c2ccccc2Cl)N=C1c1ccccc1)c1ccccc1 | 15.2% (active) |
| CCOC(=O)Cn1cc(Cl)ccc1=O | -2.49% |
| Cn1c(SCC(=O)c2ccc(Cl)cc2)nnc1-c1cnccc1C(F)(F)F | -8.49% |
| COC(=O)c1sc(S(C)=O)c(-c2ccon2)c1C (stereo unspecified) | -6.07% |
| Cn1cc(Br)c(-c2ccc(NC(=O)Nc3ccc(Cl)cc3)cc2)n1 | -8.08% |
| CCN=C(NCC)Nc1ccc(Cl)cc1 | -7.95% |

| Compound | activation |
| --- | --- |
| O=C(NCc1csc(-c2cccs2)n1)Nc1ccccc1-c1ccccc1 | -9.54% |
| Cc1ccc(SCC(=O)Nc2ccc(F)cc2F)cc1 | -5.06% |
| CN([C@H]1CCN2CCc3ccccc3C2C1)S(C)(=O)=O (stereo partly specified) | -4.21% |
| Cn1nnnc1SCC(=O)Nc1ccc(OC(F)(F)F)cc1 | -4.06% |
| N/C(=N\OC(=O)c1ccc([N+](=O)[O-])o1)c1ccc(OCc2ccc(Cl)cc2)c(Cl)c1 | -4.76% |
| COC(=O)c1ccsc1NC(C)=O | -5.28% |
| Cc1ccc(N(C)NC(=O)Nc2ccc(Cl)cc2)nn1 | -6.34% |
| O=S(=O)(O)c1ncccn1 | -6.4% |
| Cc1c(S(=O)(=O)N2CCOCC2)ccc(Cl)c1F | -9.66% |
| CCOC(=O)c1ccc(NC)c(N)c1 | -7.18% |
| Cc1cc(CNC(=O)c2cc(C)n(C)n2)no1 | 4.72% |
| O=C(O)Cc1csc(NC(=O)CSc2nnnn2-c2ccc(O)cc2)n1 | -6.18% |
| Fc1cccc(Cl)c1CSc1nccn1-c1cccnc1 | -3.88% |
| O=c1[nH]c2ccccc2s1 | -3.62% |
| O=C(NCCO)NCCSc1ccc(F)cc1 | -4.7% |
| N#CC1(C#N)C(c2ccc(Cl)c(Cl)c2)C1(C#N)C#N | -8.55% |
| CS(=O)(=O)Nc1ccc(/C(N)=N/OC(=O)c2cccs2)cc1 | -5.51% |
| CN(C)CCC(O)c1ccc2c(c1)OCCCCO2 (stereo unspecified) | -8.25% |
| CN(NS(=O)(=O)c1ccc(C(F)(F)F)cc1)c1cnn(C)c(=O)c1Cl | -5.39% |
| O=[N+]([O-])c1ccc(-c2ccc(I)cc2)cc1 | -5.42% |
| CCOc1ccc(NC(=S)N2CCC(c3ccccc3OC)CC2)cc1 | -6.67% |
| NNC(=O)c1csc(COc2ccc(C3SCCS3)cc2)n1 | -7.31% |
| CS(=O)(=O)/N=C(\N)c1ccncc1 | -6.47% |
| COC(=O)c1c(C(=O)OC)c2n(c1C)CCS2 | -6.88% |
| Cc1ccc(OC(=O)c2cccc([N+](=O)[O-])c2)c(Br)c1 | 1.69% |
| O=C(Nn1cnnc1)c1ccc([N+](=O)[O-])cc1 | -2.79% |

| Compound | activation |
| --- | --- |
| CCOC(=O)CN1C(=O)/C(=C\c2ccc(C)o2)N=C1c1ccccc1 | -8.17% |
| Cc1cccc(-c2noc(NC(=O)O/N=C/c3ccccc3)n2)c1 | -3.45% |
| CN(C)c1ccc(/C=C(\C#N)S(C)(=O)=O)c(Cl)c1 | -4.37% |
| N/C(CC(=O)Nc1ccc(F)c(Cl)c1)=N\O | -6.66% |
| CCCCNc1nc(N)ns1 | -3.61% |
| O=C1C=C(c2ccccc2)CN(C2CCCCC2)C1=O | -2.8% |
| Fc1ccc(Oc2nc(Oc3ccc(F)cc3)nc(N3CCSCC3)n2)cc1 | -8.25% |
| c1ccc2c(c1)NC(C1Nc3ccccc3O1)O2 (stereo unspecified) | -4.99% |
| O=c1c(-c2nc(-c3ccc(C(F)(F)F)cc3)no2)cnc2n1CCS2 | -4.47% |
| CCCN(CCC)S(=O)(=O)c1ccc(C(=O)N2CC3CCC(CC3)C2)cc1 | -5.35% |
| N#Cc1c(-c2cccs2)cc(-c2cccs2)nc1N | 10.7% |
| CC(C)(C)NC(=O)[C@@H]1C[C@@H]2CCCC[C@@H]2CN1C(=O)c1ccno1 | -7.29% |
| COc1ccc(CCNC(=O)c2ccccc2-c2ccccc2C(=O)O)cc1OC | -7.28% |
| Cc1cc(C)nc(N/C=C(\C#N)S(=O)(=O)c2ccc(Cl)cc2)n1 | -7.71% |
| CCOc1c(N2CCCCC2)c(=O)c1=O | 24.1% (active) |
| CCOC(=O)/C=C(/Nc1ccccc1SC)c1ccccc1 | -8.09% |
| COc1ccc(C2CC(c3cccs3)=Nc3ccccc3S2)c(Cl)c1OC (stereo unspecified) | -10.3% |
| Cc1cc(C2=CSC3=NCCN23)ccc1Cl | -7.84% |
| CC(=O)c1ccc(NC(=O)OC2CCSC2)cc1 (stereo unspecified) | -4.49% |
| CCOC(=O)c1c(NC(=S)NC)sc2c1CCCC2 | -0.11% |
| N/C(=N\O)c1ccc2nonc2c1 | -8.97% |
| CCOC(=O)Cc1nnc(-c2ccc(Cl)cc2)o1 | -7.97% |
| CCOC(=O)NC(=S)NC12CC3CC(CC(C3)C1)C2 | -2.11% |
| CC(=O)/C(=C\N(C)C)c1ncccc1[N+](=O)[O-] | -5.71% |
| O=C1NCCN1CCNS(=O)(=O)c1cc(Cl)sc1Cl | -5.62% |
| Cc1ccc(S(C)(=O)=NC(=O)NS(=O)(=O)Oc2ccc(Cl)cc2Cl)cc1 (stereo unspecified) | -1.36% |

| Compound | activation |
| --- | --- |
| COc1cccc(OCc2ccccc2)c1C#N | -5.84% |
| N/C(=N\OC(=O)c1ccc(Cl)cc1)c1cccc(CS(=O)(=O)c2ccccn2)c1 | -8.52% |
| Cc1oc(C(C)(C)C)cc1C(=O)NC1Cc2ccccc2C1 | -2.8% |
| CSc1n[nH]c(=O)n1-c1cccc(C(F)(F)F)c1 | -7.62% |
| COC(=O)c1c(C)noc1-c1ccno1 | -5.48% |
| O=[N+]([O-])c1ccc(-c2nnnn2Cc2c(Cl)cccc2Cl)cc1 | -2.65% |
| Cc1oc(-c2ccc(Cl)cc2)cc1C(=O)O/N=C(\N)Cc1nc2cccnc2n1C1CC1 | -4.62% |
| O=C(Nc1ccc(C(F)(F)F)cn1)c1ccc(Oc2cc(Cl)cc(Cl)c2)o1 | -5.62% |
| CC(C)[C@H]1COC(c2cccc(C3=N[C@@H](C(C)C)CO3)n2)=N1 | -5.78% |
| O=C(Nc1ccc(C(F)(F)F)cc1)Nc1ccccc1C(=O)O | -8.04% |
| CN(C)c1cccc2c1c(NC(=O)Nc1ccc(OCc3ccccc3)cc1)nn2C | -3.92% |
| C#CC(C)(CC)OCC(O)CS(=O)(=O)O (stereo unspecified) | -5.43% |
| CCOC(=O)c1c(NS(=O)(=O)c2cccc3nsnc23)sc(C)c1C | -6.04% |
| S=C1NCN(CCCn2ccnc2)CN1 | -6.28% |
| O=C(NCc1cccnc1)Nc1cccc(NC(=O)NCc2cccnc2)c1F | -10% |
| COC(=O)c1sccc1NC(=S)Nc1ccc(C)cc1 | -4.74% |
| Cc1noc(C)c1S(=O)(=O)Nc1cc(C(F)(F)F)ccc1N1CCOCC1 | -7.12% |
| Cc1[nH]c2ccccc2c1Sc1ccc(Cl)cc1 | -8.87% |
| Cc1ccc(NC(=O)c2ccccc2NC(=O)c2ccccc2)cc1 | -2.58% |
| c1ccc(CN2CCN(Cn3nnc4ccccc43)CC2)cc1 | -4.65% |
| N#CC(c1cc2ccccc2cn1)c1ccc2c(c1[N+](=O)[O-])C(=O)c1ccccc1C2=O (stereo unspecified) | -8.33% |
| CNC(=S)Nc1cscc1S(=O)(=O)c1ccc(Cl)cc1 | -6.95% |
| CSc1nsc(SC)c1C(=O)NC(=O)NNc1ccc(F)c(Cl)c1 | -2.68% |
